The results in this text go back to PubChem BioAssay (EPA / NIEHS).

Assay [1] can be described thus: ATG_XTT_Cytotoxicity: Cytotoxicity Assessment in the Attagene TRANS-FACTORIAL HepG2 Assay (AID 2283584).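 For AC50: cells exposed to compound for 24 h before reading; active means loss of viability signal versus DMSO baseline.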 In a few lines: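 XTT readout of cell number in transfected HepG2 cells, 24 h post-dosing; DMSO serves as negative control and baseline, with activity taken as loss of viability signal.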
A short description of assay [2]: TOX21_p53_BLA_p2_viability: Viability Assessment in the Tox21 HCT-116 p53 Agonism Beta-lactamase Assay, Phase 2 (AID 2283591).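 Note: actives lower the ATP signal meaning cytotoxicity.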 In outline: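 Cytotoxicity readout: CellTiter-Glo ATP luminescence, 30 min at room temperature, after the beta-lactamase read. Cells were HCT116 exposed 16 h at 37C to compounds pin-transferred at 217-fold dilution from DMSO stocks.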
In assay [3] the target is Cellular tumor antigen p53 (Homo sapiens) (UniProt P04637). The assay can be described thus: TOX21_p53_BLA_p2_ratio: Tox21 HCT-116 p53 Agonism Beta-lactamase Assay, Ratio, Phase 2 (AID 2283592). In a few lines: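 Readout: blue/green (460/530 nm) FRET emission ratio after 2 h CCF4-AM loading at room temperature, excitation 405 nm. HCT116 p53 bla cells, 16 h compound exposure at 37C, 5% CO2; agonist direction fitted against DMSO baseline.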

The nature of assay [4]: TOX21_p53_BLA_p3_viability: Viability Assessment in the Tox21 HCT-116 p53 Agonism Beta-lactamase Assay, Phase 3 (AID 2283593).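 Note: cells exposed to compound for 16 h before reading.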 In outline:
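Cellular ATP was quantified by CellTiter-Glo luminescence, read after 30 min at room temperature. Beforehand, HCT116 cells (4000/well) received compound 5 h post-seeding, 217-fold diluted from DMSO, then incubated 16 h at 37C.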

SMILES strings stand for the structures. Where “and” joins values, the source holds several entries; their conditions need not be identical. Equal entries are not always repeated. Results filed as inconclusive are left out. Some compounds were tested as several samples or in several runs, with calls that do not always agree. Calls of active or inactive are those of the source. Rule for the calls: active = hit-call score of the fitted dose curve at least 0.9, where 1 is the maximum; inconclusive = response in the unintended direction; inactive = score below 0.9.

Cellular tumor antigen p53 (Homo sapiens), sequence (P04637 whole entry, looked up): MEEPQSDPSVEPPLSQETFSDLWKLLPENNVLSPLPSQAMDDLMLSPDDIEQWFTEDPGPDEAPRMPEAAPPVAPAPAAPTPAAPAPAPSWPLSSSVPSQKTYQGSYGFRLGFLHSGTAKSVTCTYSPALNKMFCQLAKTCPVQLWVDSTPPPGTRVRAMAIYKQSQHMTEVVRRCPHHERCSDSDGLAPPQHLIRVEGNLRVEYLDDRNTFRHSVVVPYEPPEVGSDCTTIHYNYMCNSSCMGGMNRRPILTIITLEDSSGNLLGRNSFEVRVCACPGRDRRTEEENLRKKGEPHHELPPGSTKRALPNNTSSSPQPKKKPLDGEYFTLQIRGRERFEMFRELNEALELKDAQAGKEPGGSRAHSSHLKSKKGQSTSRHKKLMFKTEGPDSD

Consider `NNC(=O)OCc1ccccc1`, for which, in assay [1], the outcome was inactive.
`O=C(O)c1cccc(Cl)n1`: the compound was called inactive in assay [1] and in assay [2].
Take `OC[C@H]1O[C@@H](O[C@H]2[C@H](O)[C@@H](O)[C@H](O)O[C@@H]2CO)[C@H](O)[C@@H](O)[C@H]1O`: the outcome in assay [1], in assay [2] and in assay [3] was inactive.
For the compound `c1ccc(Cc2ccccc2)cc1`, the compound was called inactive in assay [1], in assay [2] and in assay [3].
Consider `CC(=O)c1ccc(C)cc1`, for which the compound was classed as inactive in assay [1].
Take `CCCCCCOC(C)=O`: the compound was classed as inactive in assay [1], in assay [2] and in assay [3].
For the compound `c1ccc2c(c1)-c1ccc3ccc4cccc5cc-2c1c3c45`, the compound was called inactive in assay [1].
Still for that read-out and setting: in the case of `C=C1CC[C@H]2O[C@]2(C)CC[C@@H]2[C@@H]1CC2(C)C` it was “inactive”.
Still for that read-out and setting: the entry for `CCCCCCCCSCc1cc(C)c(O)c(CSCCCCCCCC)c1` is “inactive”.
`Cc1cccc(O)c1`: the call in assay [1] and in assay [2] was inactive.
As for `CCNC(=S)NCC`, the compound was called inactive in assay [1], in assay [2] and in assay [3].
In general, AC50 refers to the concentration giving half of the maximal activity seen. In the case of `CCCCCCCCOC(=O)c1ccc(O)cc1`, in assay [1], the AC50 is 100 µM (active) and the compound was classed as inactive.
For `O=C1CCCCCCCCCCCC(=O)OCCO1`, the compound was called inactive in assay [1].
The same measure, in the same setting: in the case of `CCC(CC)CO` it was “inactive”.
Turning to `O=c1cc(-c2ccc(O)cc2)oc2cc(O)cc(O)c12`, the call in assay [1], in assay [2] and in assay [3] was inactive.
In the case of `CC(C)C(=O)OCC=Cc1ccccc1`, the compound was classed as inactive in assay [1], in assay [2] and in assay [3].
Consider `CC(C)(C)c1cc(CCC(=O)OCCSCCOC(=O)CCc2cc(C(C)(C)C)c(O)c(C(C)(C)C)c2)cc(C(C)(C)C)c1O`, for which the compound was called inactive in assay [1].
The same measure, in the same setting: the entry for `CC(C)N(c1ccccc1)C(C)C` is “inactive”.
Regarding `CC(C)(C)c1ccc(S)cc1`, the result in assay [1] and in assay [2] was inactive.
For `CCCCCCCCCCOC(=O)c1ccccc1C(=O)OCCCCCCCC`, the outcome in assay [1] was inactive.
As to `CC(=O)OC(C)(C)C1CC=C(C)CC1` (stereo unspecified), the call in assay [1] and in assay [2] was inactive.
Regarding `O=C(O)C1=NN(c2ccc(S(=O)(=O)O)cc2)C(=O)C1`, the call in assay [1], in assay [2] and in assay [3] was inactive.
Turning to `CCCCCCCCCCCCCC(=O)OCC`, the compound was classed as inactive in assay [1], in assay [2] and in assay [3].
As to `Nc1cc([N+](=O)[O-])ccc1C(=O)O`, the call in assay [1], in assay [2] and in assay [3] was inactive.
Take `CCC(=O)OC/C=C(\C)CCC=C(C)C`: the compound was classed as inactive in assay [1].
In the case of `CCO[Si](CCC#N)(OCC)OCC`, the result in assay [1] was inactive.
Consider `[Cu+]`, for which the result in assay [1] and in assay [2] was inactive.
In the case of `CC/C=C\C#N`, the call in assay [1], in assay [2] and in assay [3] was inactive.
As to `CC(=O)CC(=O)N(C)C`, the compound was classed as inactive in assay [1], in assay [2] and in assay [3].
In the case of `O=S(=O)(O)CCCN1CCOCC1`, the compound was called inactive in assay [1] and in assay [2].
For `S=c1[nH][nH]c(=S)s1`, the result in assay [1], in assay [2] and in assay [3] was inactive.
`CCCCC(CC)COCCO` (stereo unspecified): the call in assay [1], in assay [2] and in assay [3] was inactive.
For the compound `CC(=O)CCC=C(C)CCC=C(C)C`, the compound was called inactive in assay [1], in assay [2] and in assay [3].
Consider `O=C(O)c1cc2ccccc2cc1O`, for which the compound was classed as inactive in assay [1].
In the case of `CCOC(=O)COC(=O)c1ccccc1C(=O)OCC`, the outcome in assay [1] and in assay [2] was inactive.
Regarding `CC1(C)[C@H](C=C(Cl)Cl)[C@H]1C(=O)OCc1cccc(Oc2ccccc2)c1`, the outcome in assay [1] was inactive.
The same measure, in the same setting: in the case of `CC=CC(=O)C1=C(C)C=CCC1(C)C` it was “inactive”; in that of `C[N+](C)(C)CCO`, “inactive”; in that of `CCCC[N+](C)(CCCC)CCCC`, “inactive”.
For `CCCCOCCOC(=O)c1ccccc1C(=O)OCCOCCCC`, the outcome in assay [1], in assay [2], in assay [3] and in assay [4] was inactive.
With `Cc1ccc(C(C)(C)O)cc1`, the compound was called inactive in assay [1], in assay [2] and in assay [3].
For `CCOC(=O)CC1(C)OCC(C)O1` (stereo unspecified), the compound was classed as inactive in assay [1], in assay [2], in assay [3] and in assay [4].
Consider `CN(C)CCC=C1c2ccccc2CCc2ccccc21`, for which the AC50 in assay [1] was 157 µM (active); in assay [2] it was 74.2 µM (active). Also, the result in assay [3] and in assay [4] was inactive.
With `CC(=O)C1C(=O)C=C(C)OC1=O` (stereo unspecified), the call in assay [1], in assay [2], in assay [3] and in assay [4] was inactive.
On to `CC(CCO)CC(C)(C)C` (stereo unspecified), for which the outcome in assay [1], in assay [2] and in assay [3] was inactive.
For `CCCCCC1C(=O)CCC1CC(=O)OC` (stereo unspecified), the call in assay [1], in assay [2], in assay [3] and in assay [4] was inactive.
In the case of `c1ccc2scnc2c1`, the outcome in assay [1], in assay [2], in assay [3] and in assay [4] was inactive.
`CC(=O)OC/C=C(C)/C=C/C=C(C)/C=C/C1=C(C)CCCC1(C)C`: the compound was called inactive in assay [1], in assay [2], in assay [3] and in assay [4].
`CCCCCC(=O)O[C@]1(C(C)=O)CC[C@H]2[C@@H]3CCC4=CC(=O)CC[C@]4(C)[C@H]3CC[C@@]21C`: the compound was classed as inactive in assay [1], in assay [2], in assay [3] and in assay [4].
For the compound `COc1ccccc1NC(=O)CC(C)=O`, the call in assay [1], in assay [2], in assay [3] and in assay [4] was inactive.
With `COC(=O)C(C)Oc1ccc(Oc2ncc(C(F)(F)F)cc2Cl)cc1` (stereo unspecified), the outcome in assay [1], in assay [2], in assay [3] and in assay [4] was inactive.
For the compound `CC12CCC(C1)C(C)(C)C2O` (stereo unspecified), the result in assay [1], in assay [2], in assay [3] and in assay [4] was inactive.
As to `CC(O)CNCC(C)O` (stereo unspecified), the compound was classed as inactive in assay [1], in assay [2], in assay [3] and in assay [4].
`C[C@H](CCC(=O)O)[C@H]1CC[C@H]2[C@@H]3CC[C@@H]4C[C@H](O)CC[C@]4(C)[C@H]3CC[C@]12C`: the result in assay [1] and in assay [3] was inactive. In addition, the AC50 in assay [2] was 16.3 µM (active) and 14.2 µM (active); in assay [3], 21.8 µM (active); in assay [4], 31.4 µM (active) and 30 µM (active).
As to `CCOC(=O)C=Cc1ccccc1`, the result in assay [1], in assay [2], in assay [3] and in assay [4] was inactive.
On to `COc1ccc2[nH]cc(CCNC(C)=O)c2c1`, for which the call in assay [1], in assay [2], in assay [3] and in assay [4] was inactive.
Regarding `NC(=O)c1cnccn1`, the call in assay [1], in assay [2], in assay [3] and in assay [4] was inactive.
With `CC1=CC(O)CC(C)(C)C1` (stereo unspecified), the result in assay [1], in assay [2] and in assay [3] was inactive.
As for `NC(N)=NC(N)=NCCc1ccccc1`, the outcome in assay [1], in assay [2], in assay [3] and in assay [4] was inactive. The AC50 in assay [3] is 20.4 µM (active).
Take `CCCCC/C=C\C=C\C(=O)OCC`: the compound was called inactive in assay [1]. The AC50 in assay [2] was 68.7 µM (active); in assay [3], 75.6 µM (active); in assay [4], 49.1 µM (active).
For `CCCCCCCCCCCCOCCOS(=O)(=O)O`, in assay [1], the AC50 was 154 µM (active). In addition, the result in assay [2] and in assay [4] was inactive.
